Assay outcomes as filed in PubChem BioAssay.
The entries come from a sample that favours hits as a whole.
ER stress surv: ER stress cell death inhibition | hit rate 0.33% among 48,000 | relative survival (cellular ATP), % at 15 µg/mL (by protocol) | CSM14.1 thapsigargin ER stress survival, ATP luminescence | AID 1010;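 active = survival measured by cellular ATP above 50% at 15 µg/ml in the first screen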;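 note: cell death triggered by about 15 µM thapsigargin; ATP read 24 h after thapsigargin was added; plate controls were thapsigargin with DMSO for no effect and DMSO without thapsigargin for full effect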
An asterisk follows results filed as active.

SMILES	ER stress surv
CCN1C(=O)/C(=C\c2ccc(-c3ccc([N+](=O)[O-])cc3)o2)SC1=S	7
CC(C)OP(=O)(OC(C)C)C(Nc1cccc(N)c1)c1cccc(N)c1 (stereo not given)	81*
Cc1ccccc1OCCNc1cc(N2CCCC2)ccc1[N+](=O)[O-]	-2
CCOc1ccc(C(=O)Nc2cccc(NC(=O)c3ccc(F)cc3)c2)cc1	0
COc1ccc(C2C3=C(CC(c4ccccc4)CC3=O)Nc3ccccc3N2C(=O)C(C)C)cc1OC (stereo not given)	2
COc1ccc(C2CC(=O)C3=C(C2)Nc2ccccc2NC3c2cccs2)cc1OC (stereo not given)	6
COc1ccc(N(Cc2ccc(C(=O)NC3CCCC3)cc2)S(=O)(=O)c2ccccc2)cc1	2
O=C(NC(c1ccccc1)c1ccc2cccnc2c1O)c1ccccc1 (stereo not given)	3
O=C(Nc1ccc(Cl)c(Cl)c1)c1ccc([N+](=O)[O-])o1	1
COc1ccc(C2CC(=O)C3=C(C2)Nc2ccccc2NC3c2cccc(F)c2)cc1OC (stereo not given)	2
COc1ccccc1NC(=O)C1=C(C)NC2=C(C(=O)CC(C)(C)C2)C1c1ccc2c(c1)OCO2 (stereo not given)	19
CC(=O)Nc1ccccc1NC(=O)COc1ccc(Br)c(C)c1	4
O=C(c1ccccc1)N1CCN(Cc2cccc(Oc3ccccc3)c2)CC1	59*
Cc1cc(C(=O)N/N=C(\CCC(=O)O)c2ccccc2)n[nH]1	5
CCOc1ccc(S(=O)(=O)N(CC(=O)Nc2ccccc2CC)c2ccc(C)cc2)cc1	0
O=C1c2cccc3cccc(c23)C(=O)N1CCc1nc2sc3c(c2c(=O)[nH]1)CCCC3	11
COc1ccc(-c2nc3ccccc3c(C(=O)Nc3ccc(C)cc3)c2C)cc1	3
Cc1cc(C(=O)c2ccc(Br)cc2)ccc1S(=O)(=O)Nc1cccc([N+](=O)[O-])c1	10
COc1ccc2c(c1)OCC/C2=N\OC(=O)c1cccc2ccccc12	10
O=c1oc2cc(OCc3c(F)c(F)c(F)c(F)c3F)ccc2cc1-c1ccc2ccccc2n1	11
CC1(C)CC(=O)C2=C(C1)Nc1ccccc1NC2c1cccc(F)c1 (stereo not given)	0
Cc1ccc(C(=O)N/C(=C/c2cccnc2)c2nc3ccccc3[nH]2)cc1	-2
CCOC(=O)c1c(NC(=O)CCC(=O)OC)sc2c1CC(C)(C)SC2	10
COc1ccc2ccccc2c1-c1nnc2ccc3ccccc3n12	7
COc1ccc(C2/C(=C(/O)c3ccccc3)C(=O)C(=O)N2Cc2ccccc2)cc1 (stereo not given)	6
SMILES	ER stress surv
CCOc1ccc(C(=O)Nc2cc(Cl)cc(Cl)c2)cc1Cl	6
COc1cccc(CN2CCN(C(=O)C(c3ccccc3)c3ccccc3)CC2)c1OC	10
CSc1ccc(C2Nc3ccccc3NC3=C2C(=O)CC(c2ccccc2)C3)cc1 (stereo not given)	91*
COc1ccc(C(=O)N2CCN(Cc3cc(OC)c(O)c(OC)c3)CC2)cc1	-4
O=C(NN1C(=O)CSC1=S)c1ccccc1Br	5
CC1(O)CC(=O)C(C(=O)c2ccccc2)C(c2ccc([N+](=O)[O-])cc2)C1C(=O)c1ccccc1 (stereo not given)	-3
CC(=O)Nc1sc(C(=O)OC(C)C)c(C)c1C(N)=O	3
COc1cc(OC)cc(C(=O)N2CCN(Cc3ccccc3C(F)(F)F)CC2)c1	73*
CC(NC(=O)c1ccccc1)C12CC3CC(CC(C3)C1)C2 (stereo not given)	1
COc1ccc(N2C(=O)c3ccccc3NC2c2ccc(OC)c(CN3C(=O)c4ccccc4C3=O)c2)cc1 (stereo not given)	10
COc1cc2nc(-c3ccc(Oc4ccc([N+](=O)[O-])cc4)cc3)oc(=O)c2cc1OC	-10
CCOc1ccc(Nc2nc(-c3cccs3)cs2)cc1	0
Cc1ccc(/C=N\N2CCN(c3ccc(Cl)cc3)CC2)cc1	9
CCOC(=O)c1c(C)nc(C)c(C(=O)OCC)c1-c1cccc(NC(=O)c2ccc(F)cc2)c1	115*
Cc1ccc(N=Cc2cc(Cl)cc(Cl)c2O)cc1F	9
COc1ccccc1N1CCN(C(=O)c2ccccc2I)CC1	9
COc1ccc(C2CC(=O)C3=C(C2)Nc2ccccc2NC3c2ccc(C)cc2)cc1 (stereo not given)	-3
COc1cc(NC(=O)c2ccc(-c3ccc(Cl)cc3)o2)ccc1NC(=O)c1ccco1	-1
O=C(O)C1C2CCC(O2)C1C(=O)N1CCN(C(c2ccccc2)c2ccccc2)CC1 (stereo not given)	-3
CCC(=O)N1c2ccccc2NC2=C(C(=O)CC(C)(C)C2)C1c1ccc(N(CC)CC)cc1 (stereo not given)	53*
Cc1ccc(NC(=O)/C(=C\c2ccc(C)o2)NC(=O)c2ccccc2I)cc1	5
CCOC(=O)c1ccc(N2NC(=O)/C(=C/c3ccc(C=O)cc3)C2=O)cc1	14
COc1ccc(C2CC(=O)C3=C(C2)Nc2ccccc2NC3c2ccc(Br)s2)cc1 (stereo not given)	85*
CC(C)N1CN=C2SC(CO)(CO)C(=O)N2C1	12
O=C1CC(c2ccc(Cl)cc2)CC2=C1C(c1ccccc1F)Nc1ccccc1N2 (stereo not given)	6
SMILES	ER stress surv
COc1ccc(C2CC(=O)C3=C(C2)Nc2ccccc2NC3c2ccc(OCc3ccccc3)cc2)cc1 (stereo not given)	94*
C/C(=N\Nc1cc(-c2ccccc2)nc(C)n1)c1ccc(O)cc1	-8
COc1ccccc1NC(=O)C1=C(C)NC(=S)NC1c1ccccc1Br (stereo not given)	10
O=C(Nc1ccccc1)c1cc(Br)ccc1Cl	0
COc1ccc(C2Nc3ccccc3NC3=C2C(=O)CC(C)(C)C3)cc1COc1ccc(F)cc1 (stereo not given)	61*
O=C1CC(c2ccccc2)CC2=C1C(c1cc(Br)ccc1F)Nc1ccccc1N2 (stereo not given)	80*
COc1ccc(/C=N/Nc2nc(Nc3ccccc3)nc(N3CCOCC3)n2)cc1Br	3
COc1ccc(C2Nc3ccccc3NC3=C2C(=O)CC(c2ccccc2)C3)cc1Br (stereo not given)	29
O=C(Nc1ccc(Cl)c(Cl)c1)N1CCc2ccccc21	-1
CCOC(=O)c1ccccc1NS(=O)(=O)c1ccc(OC)c(OC)c1	0
Cc1ccccc1C(=O)NNC(=O)c1ccco1	2
COc1ccc(CCNC(=O)CN(c2ccc(F)cc2)S(=O)(=O)c2ccccc2)cc1OC	2
COc1ccc(C2CC(=O)C3=C(C2)Nc2ccccc2NC3c2ccc(F)c(Br)c2)cc1 (stereo not given)	15
O=C1CC(c2ccc(Cl)cc2)CC2=C1C(c1cccs1)Nc1ccccc1N2 (stereo not given)	68*
COc1ccc(C(=O)N2CCN(Cc3cccc(F)c3)CC2)cc1	5
CCOC(=O)c1ccccc1NC(=O)CN(c1ccc(OC)cc1)S(=O)(=O)c1ccccc1	9
CCn1c2ccccc2c2cc(CN3CCN(C(=O)c4cccs4)CC3)ccc21	133*
CCCNC(=O)/C=C/c1ccc2c(c1)OCO2	0
Cc1oc(-c2ccccc2)cc1C(=O)O	15
CN(C)c1ccc(/C=C/C(=O)c2ccc(Br)cc2)o1	56*
